Reference: PubChem BioAssay AID449729 (Southern Research Specialized Biocontainment Screening …, 2010)
Activity calls are given as the source filed them. How the calls were made is not given here.

Each compound was assayed against Large T antigen (Simian virus 40) (UniProt P03070) (assay: large T antigen ATP hydrolysis inhibition – biochemical, ADP-Hunter, purified TAg, synthesized compounds, set 2 (AID 449729)). Details: purified TAg ATPase, ADP-Hunter fluorescence; series mostly up to 100 µM.
Large T antigen (Simian virus 40), sequence (P03070 whole entry, looked up): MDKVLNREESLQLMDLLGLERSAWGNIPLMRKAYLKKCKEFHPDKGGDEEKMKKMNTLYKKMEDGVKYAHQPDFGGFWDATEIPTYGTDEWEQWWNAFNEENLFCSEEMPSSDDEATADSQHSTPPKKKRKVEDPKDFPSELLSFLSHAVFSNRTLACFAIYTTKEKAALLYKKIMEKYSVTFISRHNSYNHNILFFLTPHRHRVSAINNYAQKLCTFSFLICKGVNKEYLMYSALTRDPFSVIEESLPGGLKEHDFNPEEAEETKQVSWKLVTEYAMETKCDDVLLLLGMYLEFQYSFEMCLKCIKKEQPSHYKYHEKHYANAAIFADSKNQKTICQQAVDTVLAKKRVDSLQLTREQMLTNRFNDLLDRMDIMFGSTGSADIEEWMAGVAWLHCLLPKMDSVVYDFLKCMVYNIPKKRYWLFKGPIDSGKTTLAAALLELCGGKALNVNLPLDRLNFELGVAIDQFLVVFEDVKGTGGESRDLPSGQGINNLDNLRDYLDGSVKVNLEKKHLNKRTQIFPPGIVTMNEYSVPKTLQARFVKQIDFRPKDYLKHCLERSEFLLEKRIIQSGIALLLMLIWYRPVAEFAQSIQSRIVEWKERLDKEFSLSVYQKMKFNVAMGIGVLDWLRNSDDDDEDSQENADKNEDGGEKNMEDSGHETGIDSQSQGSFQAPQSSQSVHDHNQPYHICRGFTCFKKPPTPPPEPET

outcome, inactive:
CC(C)(c1ccc(O)cc1)c1cccc(O)c1, C=C(c1ccc(Cl)cc1)c1ccc(Cl)cc1, COc1cccc(C(C)(O)c2cccc(OC)c2)c1, C=C(c1ccc(Br)cc1)c1ccc(Br)cc1, Oc1ccc(C2(c3ccc(O)cc3)CC2)cc1, C=C(c1ccccc1Cl)c1ccccc1Cl, C=C(c1ccc(F)cc1)c1ccc(F)cc1, C=C(c1cccc(OC)c1)c1cccc(OC)c1
